Source: PubChem
Only some compounds are listed: those with a hit (about 3.2% of all), similar ones and a draw of the others.
CDK5 p35 inh – inhibitors of human CDK5/p35 kinase; actives 0.01% (n = 330,000); Recombinant CDK5/p35, ADP-Glo luminescence, 60 min; AID 488839; inhibition, % at 10 µM;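 active = highest replicate inhibition of at least 50% and at least 75% of replicates reaching 50%; inconclusive = only one of the two criteria met; inactive = both criteria failed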
Target sequence (Q00535 whole entry, looked up): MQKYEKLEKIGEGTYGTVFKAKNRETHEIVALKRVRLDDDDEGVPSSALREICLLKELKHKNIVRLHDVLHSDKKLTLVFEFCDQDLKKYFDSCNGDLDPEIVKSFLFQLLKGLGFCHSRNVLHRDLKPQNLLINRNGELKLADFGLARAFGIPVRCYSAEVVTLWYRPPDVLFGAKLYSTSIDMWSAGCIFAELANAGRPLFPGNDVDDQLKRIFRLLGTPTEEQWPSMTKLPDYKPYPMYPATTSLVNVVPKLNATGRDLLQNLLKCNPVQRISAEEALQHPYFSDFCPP
Target sequence (Q15078 whole entry, looked up): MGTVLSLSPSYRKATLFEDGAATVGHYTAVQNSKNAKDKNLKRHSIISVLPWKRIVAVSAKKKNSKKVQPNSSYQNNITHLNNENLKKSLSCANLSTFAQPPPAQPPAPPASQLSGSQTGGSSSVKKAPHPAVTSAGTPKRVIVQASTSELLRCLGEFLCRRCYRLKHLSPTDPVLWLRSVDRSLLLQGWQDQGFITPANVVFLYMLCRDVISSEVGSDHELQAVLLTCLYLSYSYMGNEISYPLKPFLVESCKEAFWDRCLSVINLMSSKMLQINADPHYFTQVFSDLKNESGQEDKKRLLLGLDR
esBAF inh – SWI/SNF esBAF complex inhibition; mouse ES cells, Bmi1-luciferase knock-in reporter, 24 h; 100% = twice the neutral-well signal; reporter increase, % at 12.5 µM; actives 2% (n = 350,000); in the data active = activation above about 40%; inconclusive = no clear call, values can overlap the other calls;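 note: a rise in the Bmi1 reporter signal indicates esBAF inhibition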
dFosB act-1 – activators of mouse delta FosB homodimer. purified delta FosB, TAMRA-CDK5 oligo fluorescence polarization; percent of positive-control signal above neutral wells. activation, % at 25 µM. actives 0.99% (n = 340,000). AID 493131;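 active = mean activation above about 17%, with every replicate also reaching it, limit read from the data, passing the limit was not always enough; inconclusive = only one of the two conditions met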
Dyrk1A ADPGlo – inhibitors of rat Dyrk1A kinase | Q63470 | ADP-Glo luminescence, NFATc1 peptide | inhibition, % at 12.5 µM | actives 0.43% (n = 310,000) | AID 504441; in the data active = inhibition above about 50%
Rtt109 Vps75 – C. albicans Rtt109 histone acetyltransferase inhibition | purified Rtt109/Vps75, ThioGlo CoA-SH fluorescence, 4 h | Q5AAJ8 | inhibition, % at 34.9 µM | actives 0.16% (n = 330,000) | AID 540336;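 active = inhibition of at least 50% in every replicate; inconclusive = best replicate reaches 50% inhibition but some replicates fall short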
SMARCA2 act – activators of SMARCA2 function | MG213 cells, MMTV-luciferase reporter, dexamethasone, overnight | activation, % at 9.1 µM | actives 1% (n = 370,000) | AID 652017; in the data active = activation above about 7.8%
dFosB act-2 – activators of mouse delta FosB homodimer DNA binding; shares compounds with dFosB act-1; purified delta FosB, TAMRA-CDK5 oligo fluorescence polarization; normalised: neutral wells 0, positive control 100; activation, % at 24.9 µM; 2,400 tested, under 10 active;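 active = highest replicate activation at or above 34% and every replicate reaching that threshold; inconclusive = meets only one of the two criteria; inactive = meets neither criterion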;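 note: higher polarization means more probe DNA bound by delta FosB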
ADP-Glo artifact – ADP-Glo luciferase interference, Dyrk1A counter-screen; shares compounds with Dyrk1A ADPGlo; ADP-Glo luciferase artifact assay, no Dyrk1A, luminescence; AC50, µM (top dose mostly 12 µM); 1,300 tested, under 10 active;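 active = fitted half-maximal dose AC50 no more than ten times the top valid tested dose, with luminescence dropping as dose rises; inconclusive = poor fit, or flat fit with 30 to 70% inhibition; inactive = the rest, signal increases included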
esBAF Ring1 qPCR – esBAF inhibition confirmed by Ring1 de-repression; shares compounds with esBAF inh; mouse ESC E14, Ring1 mRNA RT-qPCR fold change; fold change at 33 µM; 550 tested, under 10 active;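 active = Ring1 gene expression raised more than 2-fold over untreated cells in both replicates at either tested dose; inconclusive = only one replicate above 2-fold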;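 note: Ring1 transcript normalised to actin housekeeping signal by TaqMan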
Fgf4 repress – confirmation of esBAF inhibitors: Fgf4 repression in mouse ESCs | shares compounds with esBAF inh | mouse ESC E14, Fgf4 mRNA qPCR fold change; hits give low values | Fgf4 expression fold change at 33 µM | actives 4% (n = 550) | AID 743177;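 active = Fgf4 expression under 0.8 fold of control in both repeat measurements at one or both tested doses; inconclusive = under 0.8 fold in just a single repeat measurement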;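 note: Fgf4 transcript normalised to actin in duplex TaqMan qPCR; cells exposed to compound for 24 h before lysis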
Bmi1 derepress – confirmation of esBAF inhibitors: Bmi1 de-repression in mouse ESCs; shares compounds with esBAF inh; mouse ESE14 ES cells, Bmi1 mRNA qPCR fold; hits give high values; fold change at 33 µM; 550 tested, under 10 active; AID 743180;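 active = Bmi1 expression fold change above 6 at either tested concentration, seen in replicate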;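 note: higher fold means more Bmi1 de-repression and stronger esBAF inhibition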
A549 tox SP – kills or reduces viability of A549 cells; shares compounds with esBAF inh; A549 cytotoxicity, plate reader; cell viability change % (negative = cytotoxic), % at 25 µM, hits read low; 550 tested, under 10 active; AID 743188; call rule not given here
HepG2 tox SP – cytotoxicity in HepG2 cells; shares compounds with esBAF inh; plate reader; hits give low values; activity change, negative = inhibition, % at 25 µM; actives 4% (n = 550); AID 743189; in the data active = activity change below about -50%
HEK293 tox SP – HEK293 cell cytotoxicity at single point; activity change, negative = inhibition, % at 25 µM, hits read low; shares compounds with esBAF inh; plate reader; actives 3% (n = 550); AID 743190; in the data active = activity change below about -38%, passing the limit was not always enough
Numbers stand for hits; n = inactive; u = inconclusive; x = not tested or not shown.

SMILES | CDK5 p35 inh | esBAF inh | dFosB act-1 | Dyrk1A ADPGlo | Rtt109 Vps75 | SMARCA2 act | dFosB act-2 | others
O=c1c2c(O)cc(O)cc2oc2c(O)ccc(O[C@H]3O[C@@H](CO)[C@H](O)[C@@H](O)[C@@H]3O)c12 | n | n | 17 | 73 | n | n | n | ADP-Glo artifact=n
Cc1cccc(NC(=O)Nc2ccc3c(c2)C(=O)N(C)[C@@H]2CC[C@H](CC(=O)NCc4ccccc4Cl)O[C@@H]2CO3)c1 | x | n | x | x | x | x | x
C[C@@H]1CN([C@H](C)CO)C(=O)c2cc(NC(=O)c3ccccc3)ccc2O[C@@H](C)CCCCO[C@@H]1CN(C)C(=O)CCC(F)(F)F | x | n | x | x | x | x | x
Cc1cccc(NC(=O)NNC(=O)COc2ccc(Cl)cc2)c1 | n | n | 35 | n | n | n | n
COc1ccc(NC(=O)Nc2ccc3c(c2)CC(=O)N([C@H](C)CO)C[C@H](C)[C@@H](CN(C)S(=O)(=O)c2cccs2)O3)cc1 | x | n | x | x | x | x | x
COc1ccc(C(=O)Nc2nc3ccc4nc(C)sc4c3s2)cc1 | n | n | 22.8 | n | n | n | n
O=C(CNC(=O)c1ccc(Br)o1)Nc1cccc(-c2cnc3ccccc3n2)c1 | n | n | 19.5 | n | n | n | n
CNC[C@H]1OCCCC[C@@H](C)Oc2ccc(NC(=O)Nc3ccc(C(F)(F)F)cc3)cc2C(=O)N([C@@H](C)CO)C[C@H]1C | x | n | x | x | x | x | x
O=S(=O)(N[C@H]1CC[C@H](CCn2cc(-c3cccc(F)c3)nn2)O[C@H]1CO)c1ccc(F)cc1 | x | n | x | x | x | x | x
COc1ccccc1CNC(=O)C[C@H]1CC[C@@H]2[C@H](COC[C@H](O)CN2C(=O)Nc2ccc(C(F)(F)F)cc2)O1 | x | n | x | x | x | x | x
COc1ccc(-c2cc(C(=O)Nc3ccc(C(N)=O)cc3)c3ccccc3n2)cc1 | n | 57 | 37 | n | n | n | n | esBAF Ring1 qPCR=n;Fgf4 repress=u;Bmi1 derepress=n;A549 tox SP=n;HepG2 tox SP=n;HEK293 tox SP=n
COc1ccc(NC(=O)COc2ccccc2F)cc1S(=O)(=O)N1CCCCC1 | n | n | n | n | n | n | x
C[C@@H]1CN([C@H](C)CO)C(=O)c2cc(NC(=O)Nc3ccccc3)ccc2O[C@@H](C)CCCCO[C@H]1CN(C)S(=O)(=O)c1cn(C)cn1 | x | n | x | x | x | x | x
CCc1ccc2nc(N3CCN(C(=O)C(C)(C)C)CC3)sc2c1 | n | u | n | n | n | n | x
Cc1ccc(OCC(=O)NNC(=O)Nc2ccc(Cl)cc2)c(Br)c1 | n | x | 23 | n | n | n | n
CCCOC(=O)c1cccc(NC(=O)COc2ccc([N+](=O)[O-])cc2)c1 | n | x | 19 | n | n | n | n
CC(=O)c1ccc(N2CCN(CC(O)COC(c3ccccc3)c3ccccc3C)CC2)cc1 (configuration not stated) | n | n | n | n | n | n | x
O=C(NCC1CCCO1)c1cc(-c2ccncc2)nc2ccccc12 (configuration not stated) | n | n | n | n | n | n | x
C/C(=N\NC(=O)c1nnn(-c2nonc2N)c1CSc1ccc(C)cc1)c1ccco1 | n | n | 18.4 | n | n | n | n
Cc1ccc(-c2csc(N=C(N)N)n2)c(C)c1 | x | x | x | x | x | n | x
COc1cc(/C=C/C(=O)Nc2cccnc2)cc(OC)c1OC | n | n | 17.9 | n | n | n | n
Cc1cc(NC(=O)CSc2nc(N)c(NC(=O)c3ccc(F)c(F)c3)c(=O)[nH]2)no1 | n | n | 56.7 | n | n | n | n
O=C(Nc1cccc(-c2nc3cccnc3s2)c1)c1ccc(Cl)nc1 | n | n | 26.6 | n | n | n | n
CN(CC(=O)Nc1ccc(Cl)c(C(F)(F)F)c1)C(=O)c1cc(-c2ccncc2)nc2ccccc12 | n | n | 66 | n | n | n | n
Cc1cc(C(=O)N/N=C/c2ccc(-c3cccc([N+](=O)[O-])c3)o2)n[nH]1 | n | n | 33.2 | n | n | n | n
SMILES | CDK5 p35 inh | esBAF inh | dFosB act-1 | Dyrk1A ADPGlo | Rtt109 Vps75 | SMARCA2 act | dFosB act-2 | others
NS(=O)(=O)c1ccc(C(=O)Nc2ccc(-c3nc4cccnc4s3)cc2)cc1 | n | x | 42.9 | n | n | n | n
CC(SC(C)C(=O)NN=Cc1cccc(F)c1)C(=O)NN=Cc1cccc(F)c1 (configuration not stated) | n | n | 28.0 | n | n | n | n
COc1cc(C(=O)OCC(=O)NCc2ccccc2)cc(NC(=O)c2ccco2)c1OC | n | n | 26 | n | n | n | n
CCOc1c(Br)cc(CNc2ccc(N3CCN(C(C)=O)CC3)cc2)cc1OC | n | x | n | n | n | n | x
O=C(Nc1cccc(-c2cn3cccnc3n2)c1)c1ccc(Br)o1 | n | n | 19 | 51 | n | n | n | ADP-Glo artifact=n
Cc1ccc(C)c(NC(=O)c2ccccc2NS(=O)(=O)c2cc([N+](=O)[O-])ccc2C)c1 | n | x | 27.4 | n | n | n | n
CCOC(=O)/C(=C/c1ccc(N2CCC(c3ccccc3)=N2)cc1)C(C)=O | n | x | n | n | n | x | x
Cc1ccc(-n2nnnc2SCC(=O)Nc2ncc(Cc3ccccc3Cl)s2)cc1 | x | n | 104.4 | n | n | n | n
CCOC(=O)Cn1c(C(=O)OCC)cc2sccc21 | n | n | n | n | n | n | x
CCOC(=O)c1sc(NC(=O)CN2C(=O)c3cccc4cccc(c34)C2=O)nc1C | n | n | 47.3 | n | n | n | n
O=C(COC(=O)c1c2c(nc3ccccc13)/C(=C\c1cccs1)CCC2)Nc1ccccc1 | n | x | n | n | n | n | x
